# Reference: PubChem BioAssay (NCI)
# Compounds without any hit were thinned out: in the full panel of roughly 83,000, 20% have a hit.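 Interpretation: 100, growth as untreated; towards 0, rising growth inhibition; 0, no net growth; 0 to -100, cell death. Compounds scoring below 10 were considered active.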 Values without a mark were called inactive. The source made the active and inactive calls.
# Key:
# Test in all cases: NCI-60 one-dose screen, 48 h (100 = growth as untreated, 0 = no growth, -100 = all killed)
# Details in all cases: 10 µM
# [1] = test system: NCI-H23 lung
# [2] = test system: NCI-H226 lung
# [3] = test system: NCI-H322M lung
# [4] = test system: HOP-62 NSCLC
# [5] = test system: NCI-H460 lung
# [6] = test system: HOP-92 NSCLC
# [7] = test system: NCI-H522 lung
# [8] = test system: A549/ATCC NSCLC
# [9] = test system: 786-0 renal
# [10] = test system: COLO 205 colon
# [11] = test system: DU-145 prostate
# [12] = test system: K-562 leukemia
# [13] = test system: MALME-3M melanoma
# [14] = test system: RXF 393 renal
# [15] = test system: SF-268 CNS
# [16] = test system: SF-295 CNS
# [17] = test system: SF-539 CNS
# [18] = test system: UACC-257 melanoma
# [19] = test system: M14 melanoma
# [20] = test system: MDA-MB-231 breast
SMILES,growth [1],growth [2],growth [3],growth [4],growth [5],growth [6],growth [7],growth [8],growth [9],growth [10],growth [11],growth [12],growth [13],growth [14],growth [15],growth [16],growth [17],growth [18],growth [19],growth [20]
O=c1[nH]n(C(=S)N/N=C/c2ccc(F)cc2)c(=O)c2ccccc12,75.3%,71.9%,83.9%,80.3%,55.9%,77%,70%,82.4%,76.5%,105%,68.9%,11.2%,80.4%,57.3%,104%,74.4%,-50.9% (active),95%,78.1%,
O=C1Nc2cc(Cl)ccc2/C1=C/c1ccc(OCc2ccc(Br)cc2F)cc1,-68.8% (active),-70.6% (active),5.43% (active),-79.7% (active),-81.5% (active),-43.4% (active),-52.5% (active),-75.2% (active),-88.7% (active),-43% (active),-17.5% (active),9.64% (active),-69.5% (active),-77.4% (active),-25.9% (active),-94.9% (active),-92% (active),-22.6% (active),-45.1% (active),
Cc1cccc2cc(-c3cc(-c4ccccc4)nc(=S)[nH]3)c(Cl)nc12,82.2%,90.5%,90.2%,97.4%,101%,73.2%,64.2%,95.9%,97.7%,123%,104%,38%,61%,78.9%,112%,64.7%,82.1%,77.8%,33.3%,
C=C(C)[C@@H]1CC[C@]2(C(=O)OC)CC[C@]3(C)[C@H](CC[C@@H]4[C@@]5(C)CC[C@H](N)C(C)(C)[C@@H]5CC[C@]43C)[C@@H]12,-94.8% (active),-89.3% (active),-96.5% (active),-81.6% (active),-53.7% (active),-68.9% (active),-77.8% (active),-86.9% (active),-98% (active),-68.9% (active),-87.9% (active),,-97.7% (active),-96% (active),-65.3% (active),-94.1% (active),-99.8% (active),-70% (active),-74% (active),-97.8% (active)
O=C1Nc2ccc(F)cc2/C1=C/c1cccc(OCc2ccccc2)c1,24.8%,35.3%,47.6%,48.4%,7.06% (active),18.8%,5.02% (active),41.8%,33.7%,34.1%,30.4%,6.34% (active),32.3%,-15.9% (active),29.9%,35.4%,19.8%,26.6%,17.3%,
Cc1nc2c(cnn2-c2ccccc2)c(=O)n1-c1ccc(NC(=O)c2ccc(F)cc2)cc1,50.2%,56.2%,86.1%,64.6%,54.4%,85.2%,63.9%,54.6%,82.5%,62.3%,80.7%,27.2%,68.4%,79.1%,88.9%,39.6%,85.5%,31.8%,62.9%,
O=C(c1ccc([N+](=O)[O-])c([N+](=O)[O-])c1O)n1[nH]c(=O)c2ccccc2c1=O,50.5%,82.1%,85.8%,75.5%,44.8%,78.6%,54.8%,77.6%,97.7%,124%,25.4%,12.8%,71.7%,66.7%,76.9%,90.9%,66.6%,79.9%,78.6%,
Cc1ccc(C(=O)Nc2ccc(-n3c(C)nc4c(cnn4-c4ccccc4)c3=O)cc2)cc1,53.6%,54.8%,87.3%,78.8%,75.4%,93.3%,71.2%,65.8%,86.1%,77.4%,84.9%,31.2%,67.7%,87.9%,96.3%,50.6%,81.4%,42%,73.2%,
COc1ccc2nc(Cl)c(-c3cc(-c4ccccc4)nc(=O)[nH]3)cc2c1,57.9%,60.8%,78.1%,69.9%,18%,55.2%,66.9%,77.4%,57.8%,92.9%,26.1%,4.96% (active),83.3%,58.5%,60.2%,64.4%,11.3%,105%,81.9%,
COc1ccc2nc(Cl)c(-c3cc(-c4ccccc4)nc(=S)[nH]3)cc2c1,72.6%,80.2%,89.4%,75.7%,90.4%,54.1%,37%,93.6%,78%,72.6%,72.6%,24.8%,45.3%,46.2%,67.9%,50.9%,63.5%,38.2%,16.5%,
COc1ccc(C=CC(=O)c2ccc(-n3c(C)nc4c(cnn4-c4ccccc4)c3=O)cc2)cc1,72.4%,70.6%,107%,80.5%,97.8%,97.3%,57.4%,90.8%,84.6%,116%,83.2%,12.4%,60.6%,84.4%,92.4%,65.6%,77.6%,74.6%,53.1%,
CN1CCc2c(sc3ncnc(N/N=C/c4cn(-c5ccccc5)nc4-c4ccc(Br)cc4)c23)C1,8.68% (active),81.2%,33.5%,54.6%,18.7%,71.8%,54.7%,25.3%,65.7%,5.81% (active),56.2%,18.5%,29.5%,83.6%,67.2%,72.9%,15.7%,29.9%,19.4%,
COc1cc(/C=C/C(=O)c2ccc(S(=O)(=O)NCCNc3nc(Nc4ccc(F)cc4)nc(N(C)C)n3)cc2)cc(OC)c1OC,13.7%,-21.6% (active),58.7%,30.2%,15.8%,60.4%,68%,18.4%,-64.2% (active),-50.8% (active),5.6% (active),4.79% (active),53.7%,,11.1%,13.5%,-94.9% (active),71.6%,5.45% (active),-44.8% (active)
Cc1ccc(-c2cc(-c3cc4ccccc4nc3Cl)[nH]c(=O)n2)cc1,10.1%,-8.6% (active),32.1%,-9.15% (active),0.523% (active),5.62% (active),-11.7% (active),35.5%,-22.6% (active),24.7%,14.2%,1.33% (active),38.5%,-33.9% (active),6.42% (active),16.2%,-42.6% (active),47%,10.2%,
Cc1ccc(-c2ccc(SCC(=O)Nc3ccc(Cl)c(C(F)(F)F)c3)nn2)cc1,30%,65.6%,90.1%,30%,13.8%,72.7%,-1.27% (active),40.4%,35.1%,-11% (active),23.9%,4.76% (active),38.7%,-32.5% (active),38.6%,13.2%,-35.1% (active),57.6%,2.2% (active),
O=c1nc(-c2ccccc2)cc(-c2cc3ccccc3nc2Cl)[nH]1,33.6%,35.6%,64.4%,42.5%,2.46% (active),41.8%,51.2%,68.9%,-19.8% (active),45%,38.4%,-11.9% (active),54.9%,-16.1% (active),38.2%,42.2%,-47.4% (active),91.2%,38.6%,
